Molecules are shown by their SMILES. pKd: −log10 of the molar value. Bounds are passed on as bounds.

The subject of one assay is T1, ERK8.
T1 construct: gene MAPK15

Another assay concerns T2, GRK3.
T2 construct: gene ADRBK2

Another assay has as its system T3, HASPIN.
T3 construct: gene GSG2
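Note: kd values determined as follow-up on hits from a single-replicate KINOMEscan panel screen.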

For `Cn1cncc1-c1ccc2ncnc(Nc3ccc(OCc4ccccc4)cc3)c2c1` [GW320571], the pKd in the assay on EIF2AK1 is less than 5.00; in the assay with ERBB2 it was 7.39.
With `Nc1ncnc2[nH]c(-c3ccccc3)nc12` [AH5015], in the assay with EIF2AK1, the pKd was less than 5.00.
`COc1ccc(CNC(=O)NC2CCN(c3ccnc(Nc4cc(OC)c(OC)c(OC)c4)n3)C2)cc1` (stereo not drawn) [GSK1379748] showed a pKd in the assay on EPHB6 of 6.74.
Still for that read-out and setting: under `COc1cc(Nc2nccc(N3CCC(NC(=O)Nc4cc(C)ccc4C)C3)n2)cc(OC)c1OC` (stereo not drawn) [GSK1379762] stands 5.96.
As to `Cl.O=C(Nc1cccc(-c2nn3ncccc3c2-c2ccnc(Nc3cccnc3)n2)c1)c1c(F)cccc1F` [GSK312879], the pKd with ERBB2 is 7.54; with ERBB4 it was 7.19.
In the case of `Cl.NC(=O)c1cccc(Nc2nccc(Nc3ccc(Oc4cccc(Cl)c4)c(Cl)c3)n2)c1` [GW659008], the pKd in the assay with ERBB3 was 6.59.
With `O=C(Nc1n[nH]c2nc(-c3nccs3)c(Br)cc12)C1CC1` [SB-742251], in the assay with ERK8, the pKd was 6.06.
For the compound `NC(=O)c1nnc2ccccc2c1N`, the pKd in the assay on FGFR3 is less than 5.00.
For the compound `Cn1ccc2ncnc(Oc3ccc(NC(=O)Nc4ccccc4)cc3)c21`, the pKd in the assay on FLT1 is 6.46.
Still for that read-out and setting: under `O=C(Nc1ccccc1)Nc1cccc(Oc2ccc3nccn3n2)c1` stands 7.04.
In the assay with FLT4, `COc1cccc(-c2cc(-c3c[nH]nc3-c3ccccn3)ccn2)c1` [GW680338] showed a pKd of less than 5.00.
With `O=C(O)COc1ncnc2cc(-c3ccc4[nH]ncc4c3)sc12`, the pKd with FRK and in the assay with FYN was less than 5.00 throughout.
`CC(=O)Nc1nc2cnc(Nc3cc(NC(=O)c4cccc(CCC#N)c4)ccc3C)nc2s1`: the pKd with FRK was less than 5.00.
As for `CC(C)(C)c1ccc(C(=O)Nc2cn3cc(Cl)ccc3n2)cc1`, in the assay with FYN, the negative-log Kd (pKd) was less than 5.00.
In the assay on GRK1, `Clc1cc(Cl)cc(Nc2ccnc(Nc3cc(Cl)cc(Cl)c3)n2)c1` [GSK175726] gave a pKd of less than 5.00.
The same measure, in the same setting: under `CCCc1ccc(S(=O)(=O)NC2CCN(c3ccnc(Nc4ccc(F)cc4)n3)C2)cc1` (stereo not drawn) [GSK1379715] stands less than 5.00.
Compound `O=C(Nc1ccc2c(c1)OCO2)NC1CCN(c2ccnc(Nc3ccc(F)cc3)n2)C1` (stereo not drawn) [GSK1379724] had a pKd with GRK3 of less than 5.00.
As for `Cc1ccc(NC(=O)Nc2cc(C(C)(C)C)nn2-c2ccccc2)cc1` [GSK1014915], the pKd with GRK3 is less than 5.00.
For the compound `O=C1NC(=O)C(N2CCc3ccccc32)=C1c1ccccc1Cl` [SB-373598], the pKd in the assay on HASPIN was less than 5.00.
On the same count and under the same terms, under `Cc1csc(-c2nc(Nc3ccncc3)c3ccccc3n2)n1` [GW869640] stands 7.11.
On to `Cc1nnc(-c2ccc3occ(-c4ccc(S(C)=O)cc4)c3c2)[nH]1` (stereo not drawn), for which the pKd in the assay with HIPK2 was 6.49.

Broadly, the pKd is the negative decadic logarithm of the Kd, by convention in mol/L. A higher pKd goes with a small Kd.

The record behind these values is PMC5540273 (PLoS ONE, 2017).
